Measurements from PubChem BioAssay AID485314 (National Center for Advancing Translational Sciences (NCATS), 2010).
About 4,500 (1.3%) of roughly 340,000 compounds were called active. Another 5% or so got no clear call; they are omitted. This is one part of a sample in which actives are shown more often than they occur. A number with no mark means an inactive call. Calls follow the shape of the dose curve; as a rule, active = well fitted inhibition curve with a large enough effect; inconclusive = small, poorly fitted or top-dose-only effect, or another doubt; inactive = no such curve, though single readings can be large or run the other way.

target: DNA polymerase beta (Homo sapiens) (UniProt P06746); assay: qHTS Assay for Inhibitors of DNA Polymerase Beta; conditions: Pol beta primer extension/strand displacement, fluorescence kinetic; series mostly up to 114 µM; activity change, negative = inhibition: at the top concentration
Description: The base excision repair system in human cells is a target for therapeutic modulation of the response to irradiation treatment and DNA-damaging drugs. A key enzyme in this system is the bi-functional DNA polymerase known as DNA polymerase Beta (Pol Beta). The following is a homogeneous kinetic assay to study the primer extension and strand-displacement reaction catalyzed by pol beta.
A stepwise description of the 1536-well assay is shown in next Table. Three microliters of reagents (buffer in column 3 and 4 as negative control and 10 nM Pol beta in columns 1, 2, and 5-48) was dispensed into 1,536-well black solid-bottomed plate. Compounds (23 nL) were transferred via Kalypsys pin tool equipped with 1536-pin array (10 nL slotted pins, V&P Scientific, San Diego, CA). The plates were incubated for 15 min at room temperature, and 1 uL substrate (50 nM final concentration) were added to start the reaction and immediately read at 0 min read on Viewlux reader. The plate were further incubated for 10 min at room temperature, and then read on Viewlux again. Throughout the screen, reagent bottle and all liquid lines were chilled and made light-tight to minimize reagent degradation. All screening operations were performed on a fully integrated robotic system (Kalypsys, San Diego, CA) containing one RX-130 and two RX-90 anthropomorphic robotic arms (Staubli, Duncan, SC). Library plates were screened starting from the lowest and proceeding to the highest concentration, and a double-dipping step of the highest concentration was required to access higher concentrations of compounds. Vehicle-only plates, with DMSO being pin-transferred to the entire column 5-48 compound area, were inserted uniformly at the beginning and the end of each library in order to monitor for and record any shifts in the background, which can be affected by reagent dispensers or loss in enzyme activity overtime. Screening data were corrected, normalized, and concentration-effect relationships were derived by using publicly-available curve fitting algorithms developed in-house (http://ncgc.nih.gov/pub/openhts). A four parameter Hill equation was fitted to the concentration-response data by minimizing the residual error between the modeled and observed responses.
% is scaled to controls: 0 for no effect and ±100 for the full control effect; potency is read from the fitted curve at half-maximal effect.

SMILES	activity change, negative = inhibition [%]	Potency
CC(=O)Nc1ccc(Nc2c3ccccc3nc3ccccc23)cc1	–	17.8 µM (active)
Cn1ccc(=Nc2ccc(NC(=O)c3ccc(N=c4ccn(C)c5ccc([N+](=O)[O-])cc45)cc3)cc2)cc1	–	0.355 µM (active)
Cc1ccc(N=C2NC(=O)/C(=C/C=C/c3ccco3)S2)cc1C	–	10 µM (active)
COc1ccccc1CCNC(=O)c1cccn1-c1nnc(N2CCCCC2)s1	-3.75	–
O=C(N/N=C/c1ccco1)c1csc2c1CCCC2	6.62	–
Cc1nc(SCCOc2ccc(Cl)cc2)[nH]c(=O)c1Cc1ccccc1	7.28	–
COc1ccc(C)cc1NC(=O)CNCc1cccs1	2.69	–
Cc1cc(C)c2nc(-c3ccco3)cc(C(=O)O)c2c1	–	7.08 µM (active)
COCCNC(=O)c1ccc2c(c1)N(Cc1cccc(Cl)c1)C(=O)c1ccccc1S2(=O)=O	-11.6	–
Cc1ccc(Cc2nc3ccccc3nc2SCC(=O)Nc2cccc(C(F)(F)F)c2)cc1	-1.48	–
CNc1nnc(-c2ccco2)s1	-0.0763	–
CCOc1ccccc1CNC(=O)c1ccc(-n2c(C)cc3c2CCC(C)C3)cc1 (stereo not drawn)	-5.46	–
Cc1ccc(C(=O)NNC(=O)c2cc3cc4ccccc4nc3s2)cc1	–	50.1 µM (active)
COc1cc(OC)c(C2C=C(C(=O)O)Nc3ncnn32)cc1OC (stereo not drawn)	31.7	–
COc1ccc(CCNC(=O)C(=O)NCC(c2ccco2)S(=O)(=O)c2cccs2)cc1OC (stereo not drawn)	-9.89	–
Cc1ccc(C(=O)NNc2ncnc3ccccc23)cc1	–	inactive
CCc1cc2c(-c3ccccc3)cc(=O)oc2c2c1OCN(Cc1ccc(C)cc1)C2	-8.79	–
Cc1ccc(S(=O)(=O)c2nc(-c3cccs3)oc2N2CCCCC2)cc1	2.94	–
CCOc1cc(-c2nnc(SCC(=O)NC3CCCC3)nc2-c2ccc(OC)c(OCC)c2)ccc1OC	-29.7	–
Cc1cc([N+](=O)[O-])ccc1NC(=O)c1ccc(NC(=O)C(C)C)cc1	18.3	–
O=c1[nH]c(SCc2cccc(F)c2)nc2ccccc12	25	–
O=C(COc1ccccc1Cl)Nc1ccc2nc(SCC(=O)N3CCCC3)sc2c1	2.65	–
CC(C)c1ccc2oc(-c3cc(NC(=O)c4cccs4)ccc3Cl)nc2c1	1.78	–
CCc1nc2ccccc2n(CCOCCOCCn2c(=O)c(CC)nc3ccccc32)c1=O	–	35.5 µM (active)

SMILES	activity change, negative = inhibition [%]	Potency
COCCCn1c(Cc2csc(Nc3cccc(Cl)c3)n2)nnc1SCC(=O)OC1CCCCC1	–	44.7 µM (active)
CCCCOc1ccc(CNC(=O)c2ccc3c(c2)N(C)C(=O)C2CCCCN32)cc1 (stereo not drawn)	7.82	–
COc1ccc(-c2cccc(NS(=O)(=O)c3cc(C)c(OC)c(C)c3C)c2)nn1	10.4	–
Cc1ccc(-c2nc3cccc(C)n3c2Nc2ccc3c(c2)OCCO3)cc1	26.9	–
CCOc1cc(C2C(C(=O)OC)=C(C)NC3=C2C(=O)c2ccccc23)ccc1O (stereo not drawn)	-20.1	–
COc1ccc(/C=C2/SC(=O)N(CCCCCC(=O)Nc3ccccc3C(=O)O)C2=S)cc1	24.4	–
CCOc1ccccc1NC(=O)CN1CCCN(Cc2cccc(Cl)c2)S1(=O)=O	1.06	–
Cc1cccc(C(=O)N2c3nc(-c4ccco4)nn3C3(CCCCC3)[C@@H]3CCCC[C@@H]32)c1	13.2	–
COc1ccc(CC(=O)Nc2nnc3n2CCS3)cc1OC	4.66	–
O=C(Nc1cccc(Cl)c1)c1csnn1	-3.01	–
CC1CCN(S(=O)(=O)c2ccc(NC(=O)C3CC(=O)N(c4ccccc4)C3)cc2)CC1 (stereo not drawn)	-23.6	–
Cc1ccc2nc(COc3ccccc3NC(=O)Nc3ccc(F)c(Cl)c3)cc(=O)n2c1	2.36	–
Cc1c(CCC(=O)O)c(=O)oc2c(C)c(OCc3ccccc3Cl)ccc12	–	12.6 µM (active)
COc1ccc(S(=O)(=O)n2nc(C)c(S(=O)(=O)N3CCCCCC3)c2C)cc1	-16.8	–
O=C(CN1CCSc2ccccc21)N1CCN(c2ccccc2)CC1	2.05	–
Cc1ccc(-c2cnc(C3CC3)o2)cc1S(=O)(=O)Nc1cccc(C)c1C	-2.43	–
Cc1cccc(N2CCN(S(=O)(=O)c3ccc4[nH]c(=O)c(=O)[nH]c4c3)CC2C)c1 (stereo not drawn)	–	25.1 µM (active)
CC1CN(C(=O)N2CCC(C(=O)NCc3cccs3)CC2)c2ccccc2O1 (stereo not drawn)	-7.1	–
Cc1nc2c(-c3ccc(F)cc3)c(C)nn2c(C)c1CCC(=O)NCc1ccco1	36	–
O=C(Nc1nc2c(s1)CCCC2)c1ccccc1F	3.06	–
COc1ccc(Cl)cc1NC(=O)CCC(=O)c1ccc(C)cc1	0.944	–
COc1cccc(NC(=O)Nc2ccc3c(c2)N(C)C(=O)c2ccccc2S3)c1	-11.2	–
O=C(Nc1ccc2nc(SCC(=O)N3CCCc4ccccc43)sc2c1)c1ccc(F)cc1	13.6	–
CCc1nnc(NS(=O)(=O)c2ccc(NC(=S)NC(=O)/C=C/c3cccs3)cc2)s1	–	89.1 µM (active)
